Our source for the outcome and AC50 values is PubChem BioAssay (EPA / NIEHS).

Experiment [1] has as its target human Casein Kinase 1-delta (CK1D), CSNK1D (gene 1453) (UniProt P48730). As to the kind of experiment: NVS_ENZ_hCK1D: NovaScreen (NVS) Enzymatic Assay for human Casein Kinase 1-delta (CK1D) (AID 2283148). A digest of the protocol:
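Recombinant human CK1-delta, cell-free; fluorescent substrate with electrophoretic mobility-shift separation of product, read 1 h after dosing. Single 25 uM duplicate screen, then concentration-response up to 50 uM; loss of signal vs DMSO.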

Experiment [2] has as its target human Colony Stimulating Factor 1 Receptor (CSF1R), CSF1R (gene 1436) (UniProt P07333). The experiment is described as follows: NVS_ENZ_hCSF1R: NovaScreen (NVS) Enzymatic Assay for human Colony Stimulating Factor 1 Receptor (CSF1R) (AID 2283150). A digest of the protocol:
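Cell-free recombinant human CSF1R kinase with fluorescent substrate, product separated by electrophoretic mobility shift; read 1 h after dosing. Primary screen at 25 uM in duplicate, actives then in concentration-response up to 50 uM, relative to DMSO.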

Experiment [3] addresses human Esterase Plasma (ES), BCHE (gene 590) (UniProt P06276). The experiment is described as follows: NVS_ENZ_hES: NovaScreen (NVS) Enzymatic Assay for human Esterase Plasma (ES) (AID 2283157). A digest of the protocol: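 Esterase from human plasma, cell-free, colorimetric absorbance read 0.25 h after dosing. Screened at 25 uM in duplicate, with threshold-passing chemicals run in concentration-response up to 50 uM; loss of signal fitted versus DMSO.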

Experiment [4] addresses human Janus Kinase 2 (Jak2), JAK2 (gene 3717) (UniProt O60674). The experiment is described as follows: NVS_ENZ_hJak2: NovaScreen (NVS) Enzymatic Assay for human Janus Kinase 2 (Jak2) (AID 2283169). A digest of the protocol:
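Cell-free recombinant human JAK2 enzyme activity assay, fluorescence/electrophoretic mobility shift read 1 h after dosing. Screened in duplicate at 25 uM, then concentration-response up to 50 uM; activity as signal loss relative to DMSO.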

Experiment [5] deals with human LYN Proto-Oncogene, Src family Tyrosine Kinase (LynA), LYN (gene 4067) (UniProt P07948). As to the kind of experiment: NVS_ENZ_hLynA: NovaScreen (NVS) Enzymatic Assay for human LYN Proto-Oncogene, Src family Tyrosine Kinase (LynA) (AID 2283173). A digest of the protocol:
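Recombinant kinase with fluorescent substrate; product separated from substrate by electrophoretic mobility shift and read 1 h after dosing. Duplicate screen at 25 uM, then concentration-response up to 50 uM; activity scored as signal loss against DMSO.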

In experiment [6] the target is Mitogen-activated protein kinase 3 (Homo sapiens) (UniProt P27361). The experiment is described as follows: NVS_ENZ_hMAPK3: NovaScreen (NVS) Enzymatic Assay for human Mitogen-Activated Protein Kinase 3 (MAPK 3) (AID 2283177). A digest of the protocol:
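Cell-free enzymatic assay with recombinant protein and specific substrate; fluorescence and electrophoretic mobility shift read-out 1 h after dosing. Primary screen duplicate at 25 uM; actives then run in concentration-response up to 50 uM, loss of signal versus DMSO.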

For experiment [7], the target named is human Caspase 8 (CASP8), CASP8 (gene 841) (UniProt Q14790). The experiment is described as follows: NVS_ENZ_hCASP8: NovaScreen (NVS) Enzymatic Assay for human Caspase 8 (CASP8) (AID 2283146). A digest of the protocol: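 E. coli-expressed enzyme was used in a cell-free fluorogenic substrate assay read 1 h after dosing. Loss of signal was scored relative to DMSO, and the primary screen was run in duplicate at 25 uM.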

A further experiment has as its target CDK2 (gene 1017) (UniProt P24941). The experiment is described as follows: NVS_ENZ_hCDK2: NovaScreen (NVS) Enzymatic Assay for human Cyclin-Cependent Kinase 2 (CDK2) (AID 2283144). A digest of the protocol: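 Cell-free recombinant human CDK2 with fluorescent substrate, product separated by electrophoretic mobility shift; 1 hr read. Primary screen at 25 uM in duplicate, actives retested in concentration-response up to 50 uM; loss of signal versus DMSO.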

Experiment [8] deals with human Caspase 4 (CASP4), CASP4 (gene 837) (UniProt P49662). As to the kind of experiment: NVS_ENZ_hCASP4: NovaScreen (NVS) Enzymatic Assay for human Caspase 4 (CASP4) (AID 2283143). A digest of the protocol: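 The cell-free assay used E. coli-expressed enzyme with a fluorogenic substrate, read 2 h after dosing. Signal loss was scored versus DMSO. Screening was in duplicate at 25 uM, then singleton concentration-response up to 50 uM.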
human Caspase 4 (CASP4), CASP4 (gene 837), sequence (P49662 whole entry, looked up): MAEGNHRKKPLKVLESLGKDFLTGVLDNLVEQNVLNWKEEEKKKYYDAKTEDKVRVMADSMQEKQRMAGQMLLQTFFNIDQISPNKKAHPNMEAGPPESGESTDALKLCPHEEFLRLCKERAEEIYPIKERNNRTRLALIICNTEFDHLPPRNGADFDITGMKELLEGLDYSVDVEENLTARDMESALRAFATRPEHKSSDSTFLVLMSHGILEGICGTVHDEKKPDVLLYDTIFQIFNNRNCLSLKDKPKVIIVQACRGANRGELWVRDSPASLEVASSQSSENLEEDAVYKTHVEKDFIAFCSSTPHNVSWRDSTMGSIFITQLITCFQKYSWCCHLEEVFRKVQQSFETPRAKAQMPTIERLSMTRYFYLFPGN

Experiment [9] has as its target human Elastase, ELANE (gene 1991) (UniProt P08246). As to the kind of experiment: NVS_ENZ_hElastase: NovaScreen (NVS) Enzymatic Assay for human Elastase (AID 2283153). A digest of the protocol: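 Cell-free elastase from human neutrophils, 1.5 h after dosing, activity read by absorbance. Primary screen in duplicate at 25 uM; hits (e.g., 30% inhibition) rerun in singleton concentration-response up to 50 uM, fitted versus DMSO.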

Experiment [10] concerns the target Collagenase 3 (Homo sapiens) (UniProt P45452). As to the kind of experiment: NVS_ENZ_hMMP13: NovaScreen (NVS) Enzymatic Assay for human Matrix Metalloproteinase-13 (MMP13) (AID 2283182). A digest of the protocol:
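Recombinant MMP13 cleaving fluorescent substrate, cell-free, measured 1 h after dosing. Primary duplicate screen at 25 uM; actives tested in concentration-response up to 50 uM; loss of signal relative to DMSO.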

For experiment [11], the target named is human Matrix Metalloproteinase-7 (MMP7), MMP7 (gene 4316) (UniProt P09237). As to the kind of experiment: NVS_ENZ_hMMP7: NovaScreen (NVS) Enzymatic Assay for human Matrix Metalloproteinase-7 (MMP7) (AID 2283183). A digest of the protocol:
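Cell-free fluorescence enzymatic assay read 1 h after compound addition, activity loss analyzed against DMSO. Primary duplicate testing at 25 uM; compounds meeting threshold rerun in singleton concentration-response up to 50 uM.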

Experiment [12] has as its target human AKT serine/threonine Kinase 2 (AKT2), AKT2 (gene 208) (UniProt P31751). The experiment is described as follows: NVS_ENZ_hAKT2: NovaScreen (NVS) Enzymatic Assay for human AKT serine/threonine Kinase 2 (AKT2) (AID 2283141). A digest of the protocol: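 Cell-free fluorescence/electrophoretic mobility shift readout of recombinant human AKT2 activity, 1 h after chemical dosing. Duplicate primary screen at 25 uM, then singleton concentration-response up to 50 uM; loss of signal versus DMSO baseline.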

Experiment [13] has as its target Histone deacetylase 3 (Homo sapiens) (UniProt O15379). The experiment is described as follows: NVS_ENZ_hHDAC3: NovaScreen (NVS) Enzymatic Assay for human Histone Deacetylase 3 (HDAC3) (AID 2283163). A digest of the protocol:
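Recombinant human HDAC3 with fluorescent substrate, 1 h after dosing; product separated from substrate by electrophoretic mobility shift and read by fluorescence. Primary screen at 25 uM in duplicate; actives (e.g. ≥30% inhibition) retested in concentration-response up to 50 uM.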

The target of experiment [14] is human MAP Kinase-Activated Protein Kinase 2 (MAPKAPK2), MAPKAPK2 (gene 9261) (UniProt P49137). As to the kind of experiment: NVS_ENZ_hMAPKAPK2: NovaScreen (NVS) Enzymatic Assay for human MAP Kinase-Activated Protein Kinase 2 (MAPKAPK2) (AID 2283178). A digest of the protocol: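 Cell-free recombinant human MAPKAPK2 activity measured by fluorescence with electrophoretic mobility shift separation of substrate and product, 1 hr after dosing. Loss of signal versus DMSO; primary screen at 25 uM, concentration-response up to 50 uM.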

Experiment [15] deals with human FYN Proto-Oncogene, Src family Tyrosine Kinase (Fyn), FYN (gene 2534) (UniProt P06241). The experiment is described as follows: NVS_ENZ_hFyn: NovaScreen (NVS) Enzymatic Assay for human FYN Proto-Oncogene, Src family Tyrosine Kinase (Fyn) (AID 2283161). A digest of the protocol: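 Recombinant enzyme with fluorescent substrate, product separated by electrophoretic mobility shift; read 1 h after dosing. Duplicate 25 uM single-point screen, actives retested in concentration series; loss of signal vs DMSO.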

Experiment [16] addresses human c-Jun N-terminal Kinases (JNK2), MAPK9 (gene 5601) (UniProt P45984). As to the kind of experiment: NVS_ENZ_hJNK2: NovaScreen (NVS) Enzymatic Assay for human c-Jun N-terminal Kinases (JNK2) (AID 2283171). A digest of the protocol:
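Cell-free recombinant human JNK2 activity assay; fluorescent substrate and product separated by electrophoretic mobility shift, read 1 h after dosing. Primary duplicate screen at 25 uM; actives run in concentration-response up to 50 uM, relative to DMSO.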

Records with an inconclusive call do not appear. Active and inactive are the calls of the source. How the source made its calls: active means hit-call score of the fitted dose curve at least 0.9, where 1 is the maximum; inconclusive means response in the unintended direction; inactive means score below 0.9.

As usually defined, the AC50 is the concentration giving half of the maximal activity seen.

human Janus Kinase 2 (Jak2), JAK2 (gene 3717), sequence (O60674 whole entry, looked up): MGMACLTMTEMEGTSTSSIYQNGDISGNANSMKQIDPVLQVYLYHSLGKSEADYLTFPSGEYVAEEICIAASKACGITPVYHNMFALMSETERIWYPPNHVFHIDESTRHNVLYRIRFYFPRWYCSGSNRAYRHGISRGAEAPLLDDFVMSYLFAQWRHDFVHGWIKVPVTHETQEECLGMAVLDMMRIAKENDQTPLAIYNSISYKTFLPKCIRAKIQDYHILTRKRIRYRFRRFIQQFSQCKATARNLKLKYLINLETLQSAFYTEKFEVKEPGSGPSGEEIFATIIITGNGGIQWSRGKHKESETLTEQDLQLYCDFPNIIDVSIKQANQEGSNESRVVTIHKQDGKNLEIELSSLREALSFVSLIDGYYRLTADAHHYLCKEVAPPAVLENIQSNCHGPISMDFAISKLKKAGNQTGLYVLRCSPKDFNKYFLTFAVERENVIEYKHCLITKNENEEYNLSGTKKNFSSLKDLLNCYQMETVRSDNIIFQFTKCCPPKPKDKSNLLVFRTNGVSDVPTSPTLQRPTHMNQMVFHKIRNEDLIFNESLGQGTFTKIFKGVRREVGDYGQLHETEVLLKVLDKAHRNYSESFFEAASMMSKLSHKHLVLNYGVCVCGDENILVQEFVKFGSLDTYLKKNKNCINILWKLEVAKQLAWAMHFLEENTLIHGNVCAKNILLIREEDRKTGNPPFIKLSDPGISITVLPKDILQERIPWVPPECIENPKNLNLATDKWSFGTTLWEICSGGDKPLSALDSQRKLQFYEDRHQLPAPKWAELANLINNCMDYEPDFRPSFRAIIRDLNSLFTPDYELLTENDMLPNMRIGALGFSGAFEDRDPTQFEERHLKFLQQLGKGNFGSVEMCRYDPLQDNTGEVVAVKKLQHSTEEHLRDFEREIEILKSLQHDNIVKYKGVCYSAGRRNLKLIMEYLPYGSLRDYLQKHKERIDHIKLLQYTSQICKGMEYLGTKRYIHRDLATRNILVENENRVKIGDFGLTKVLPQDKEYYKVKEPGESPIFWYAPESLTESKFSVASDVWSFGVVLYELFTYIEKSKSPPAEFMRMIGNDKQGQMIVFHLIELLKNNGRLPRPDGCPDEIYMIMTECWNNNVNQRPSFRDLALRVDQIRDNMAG
human Casein Kinase 1-delta (CK1D), CSNK1D (gene 1453), sequence (P48730 whole entry, looked up): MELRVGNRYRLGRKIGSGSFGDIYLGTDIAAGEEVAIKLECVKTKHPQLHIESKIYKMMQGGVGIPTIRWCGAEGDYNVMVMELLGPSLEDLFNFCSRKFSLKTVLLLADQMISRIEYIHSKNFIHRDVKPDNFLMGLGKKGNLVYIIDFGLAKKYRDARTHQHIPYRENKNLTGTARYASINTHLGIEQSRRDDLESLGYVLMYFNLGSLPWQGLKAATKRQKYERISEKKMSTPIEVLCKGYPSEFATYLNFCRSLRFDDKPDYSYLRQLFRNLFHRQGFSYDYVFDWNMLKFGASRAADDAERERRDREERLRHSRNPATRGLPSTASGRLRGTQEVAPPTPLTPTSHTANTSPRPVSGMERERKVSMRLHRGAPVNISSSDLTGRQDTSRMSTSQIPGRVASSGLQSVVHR
human LYN Proto-Oncogene, Src family Tyrosine Kinase (LynA), LYN (gene 4067), sequence (P07948 whole entry, looked up): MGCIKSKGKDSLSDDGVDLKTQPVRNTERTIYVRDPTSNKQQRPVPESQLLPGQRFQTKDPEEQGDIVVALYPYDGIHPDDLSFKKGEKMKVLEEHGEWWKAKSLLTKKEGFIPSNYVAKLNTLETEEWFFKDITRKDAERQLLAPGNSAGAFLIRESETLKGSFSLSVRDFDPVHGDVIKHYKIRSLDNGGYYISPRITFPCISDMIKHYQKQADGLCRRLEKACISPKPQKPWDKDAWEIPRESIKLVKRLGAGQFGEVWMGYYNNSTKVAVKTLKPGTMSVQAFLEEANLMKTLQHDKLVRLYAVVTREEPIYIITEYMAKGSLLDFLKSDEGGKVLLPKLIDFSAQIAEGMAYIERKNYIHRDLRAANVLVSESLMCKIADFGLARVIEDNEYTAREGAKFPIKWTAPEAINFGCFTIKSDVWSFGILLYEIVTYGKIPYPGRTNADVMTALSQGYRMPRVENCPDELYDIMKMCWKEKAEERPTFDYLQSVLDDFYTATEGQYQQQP
human Elastase, ELANE (gene 1991), sequence (P08246 whole entry, looked up): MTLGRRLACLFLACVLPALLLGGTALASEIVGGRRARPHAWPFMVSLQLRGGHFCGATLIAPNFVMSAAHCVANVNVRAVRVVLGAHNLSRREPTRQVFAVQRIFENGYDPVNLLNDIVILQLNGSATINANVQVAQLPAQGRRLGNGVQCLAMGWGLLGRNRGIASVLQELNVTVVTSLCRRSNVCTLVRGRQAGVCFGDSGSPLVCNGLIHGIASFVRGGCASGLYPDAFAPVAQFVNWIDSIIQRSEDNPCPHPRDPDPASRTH
Histone deacetylase 3 (Homo sapiens), sequence (O15379 whole entry, looked up): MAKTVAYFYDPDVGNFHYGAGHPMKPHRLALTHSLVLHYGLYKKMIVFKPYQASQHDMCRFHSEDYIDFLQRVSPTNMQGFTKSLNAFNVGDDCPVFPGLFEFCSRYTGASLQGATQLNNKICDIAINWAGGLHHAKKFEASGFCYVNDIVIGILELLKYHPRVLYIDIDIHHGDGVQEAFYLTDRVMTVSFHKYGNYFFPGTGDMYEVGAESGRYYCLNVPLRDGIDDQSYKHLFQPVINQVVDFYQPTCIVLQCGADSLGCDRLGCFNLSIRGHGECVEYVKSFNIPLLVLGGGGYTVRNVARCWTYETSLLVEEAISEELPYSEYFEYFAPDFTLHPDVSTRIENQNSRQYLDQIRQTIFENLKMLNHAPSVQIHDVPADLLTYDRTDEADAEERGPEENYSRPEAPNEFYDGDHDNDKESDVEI
human Esterase Plasma (ES), BCHE (gene 590), sequence (P06276 whole entry, looked up): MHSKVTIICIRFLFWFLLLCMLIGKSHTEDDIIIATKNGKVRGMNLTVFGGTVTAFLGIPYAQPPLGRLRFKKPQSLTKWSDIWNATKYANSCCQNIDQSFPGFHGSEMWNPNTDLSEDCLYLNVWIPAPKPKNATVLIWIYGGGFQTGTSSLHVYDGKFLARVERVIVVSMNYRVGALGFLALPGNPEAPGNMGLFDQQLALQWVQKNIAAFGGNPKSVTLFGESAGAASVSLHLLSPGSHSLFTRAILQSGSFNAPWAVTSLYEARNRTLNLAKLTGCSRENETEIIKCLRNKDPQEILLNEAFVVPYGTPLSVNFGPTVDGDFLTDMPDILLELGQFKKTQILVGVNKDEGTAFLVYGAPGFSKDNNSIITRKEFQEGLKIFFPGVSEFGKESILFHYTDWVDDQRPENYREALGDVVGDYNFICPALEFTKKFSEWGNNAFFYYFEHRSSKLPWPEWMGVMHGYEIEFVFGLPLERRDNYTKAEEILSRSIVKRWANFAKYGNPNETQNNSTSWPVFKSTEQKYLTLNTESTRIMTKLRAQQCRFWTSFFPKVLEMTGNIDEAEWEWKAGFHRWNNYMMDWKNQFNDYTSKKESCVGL
human Matrix Metalloproteinase-7 (MMP7), MMP7 (gene 4316), sequence (P09237 whole entry, looked up): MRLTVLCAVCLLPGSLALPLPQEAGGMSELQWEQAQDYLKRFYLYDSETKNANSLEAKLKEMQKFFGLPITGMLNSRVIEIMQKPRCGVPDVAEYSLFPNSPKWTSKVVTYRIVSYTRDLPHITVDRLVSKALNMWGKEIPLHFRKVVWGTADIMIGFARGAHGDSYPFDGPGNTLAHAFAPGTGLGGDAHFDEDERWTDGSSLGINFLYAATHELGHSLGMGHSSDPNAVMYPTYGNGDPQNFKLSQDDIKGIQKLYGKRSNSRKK
human Colony Stimulating Factor 1 Receptor (CSF1R), CSF1R (gene 1436), sequence (P07333 whole entry, looked up): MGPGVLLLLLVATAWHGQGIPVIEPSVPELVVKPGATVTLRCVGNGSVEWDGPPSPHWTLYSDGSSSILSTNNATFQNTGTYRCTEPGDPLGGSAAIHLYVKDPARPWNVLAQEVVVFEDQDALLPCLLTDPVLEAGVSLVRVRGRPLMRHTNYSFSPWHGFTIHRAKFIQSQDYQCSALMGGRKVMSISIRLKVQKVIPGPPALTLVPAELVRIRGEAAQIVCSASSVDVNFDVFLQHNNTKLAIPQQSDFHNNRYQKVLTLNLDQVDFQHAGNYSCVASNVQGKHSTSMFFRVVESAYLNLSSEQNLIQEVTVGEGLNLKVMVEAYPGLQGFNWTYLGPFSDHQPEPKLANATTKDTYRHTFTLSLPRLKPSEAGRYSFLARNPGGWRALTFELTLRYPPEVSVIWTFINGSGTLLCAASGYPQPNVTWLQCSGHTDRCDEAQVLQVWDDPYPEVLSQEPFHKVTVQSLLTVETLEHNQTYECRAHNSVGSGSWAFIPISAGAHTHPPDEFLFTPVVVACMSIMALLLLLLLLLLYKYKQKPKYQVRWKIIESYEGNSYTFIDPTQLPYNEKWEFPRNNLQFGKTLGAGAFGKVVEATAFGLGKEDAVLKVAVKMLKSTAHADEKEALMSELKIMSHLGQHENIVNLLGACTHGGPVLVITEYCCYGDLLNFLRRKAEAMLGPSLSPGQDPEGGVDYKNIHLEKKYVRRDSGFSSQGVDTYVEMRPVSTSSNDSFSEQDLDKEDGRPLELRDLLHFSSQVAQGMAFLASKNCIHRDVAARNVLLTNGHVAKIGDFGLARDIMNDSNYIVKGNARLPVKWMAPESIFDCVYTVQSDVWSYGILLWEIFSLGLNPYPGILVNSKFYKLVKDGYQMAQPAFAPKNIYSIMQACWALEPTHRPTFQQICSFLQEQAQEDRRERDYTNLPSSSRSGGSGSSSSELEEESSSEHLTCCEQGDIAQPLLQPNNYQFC

Regarding `CN(C)C(=O)NC1(c2ccccc2)CCN(CCC[C@]2(c3ccc(Cl)c(Cl)c3)CCCN(C(=O)c3ccccc3)C2)CC1`, the call in experiment [1], in experiment [2], in experiment [4], in [5] and in experiment [6] was inactive. In [3], the AC50 was 5.89 µM (active).

As to `O=C(N[C@@H](c1ccccc1)[C@@H]1CCCCN1)c1cccc(C(F)(F)F)c1Cl`, the compound was called inactive in experiment [1], in experiment [2] and in experiment [5]. Besides, the concentration at half-maximal activity (AC50) in experiment [3] was 20.8 µM (active).

Regarding `CC(C)c1cccc(C(C)C)c1`, the compound was called inactive in experiment [7].

As to `O=C(Oc1ccccc1)c1cccc(C(=O)Oc2ccccc2)c1`, the outcome (with CDK2 (gene 1017); in [1]; in experiment [4]) was inactive.

As for `S=c1[nH]c2ccccc2s1`, the compound was called inactive in [8].

In the case of `CC(C)(O)c1ccc(CNC(=O)c2cccnc2Oc2ccc(F)cc2)cc1`, the call in [9] and in experiment [4] was inactive.

Regarding `CCc1cc(C2=C(C(=O)O)N(c3ccccc3C(F)(F)F)S(=O)(=O)c3ccccc32)cc2c1OCO2`, the compound was classed as inactive in experiment [8] and in experiment [11]. Besides, the values for the AC50 in [9] and in experiment [10] were 8.94 µM (active) and 29.6 µM (active), respectively.

On to `O=C1c2c(O)cccc2Cc2cccc(O)c21`, for which the half-maximal activity concentration (AC50) in experiment [12] is 16 µM (active); in [8], 4.5 µM (active); in [7] it was 7.92 µM (active); in experiment [9], 4.55 µM (active); in [10], 0.671 µM (active); in [11], 20.3 µM (active). In addition, the outcome in experiment [13] and in experiment [14] was inactive.

Take `Cc1cc(Cc2ccc(N)c(C)c2)ccc1N`: the compound was classed as inactive in experiment [9].

As for `CCN(CC)CCOc1ccc(C(=C(Cl)c2ccccc2)c2ccccc2)cc1`, the figures for the AC50 in experiment [15], in experiment [13] and in experiment [5] were 33.6 µM (active), 4.17 µM (active) and 19.8 µM (active), respectively.

`CCCCc1nc2cccnc2n1Cc1ccc(-c2ccccc2-c2nnn[nH]2)cc1`: in experiment [13], the AC50 was 17.2 µM (active).

Turning to `CCCCCCCCCCCCCCCCO`, in experiment [16], the compound was called inactive.

On to `O=C1NC(=O)C(c2ccccc2)(c2ccccc2)N1`, for which, in experiment [5], the result was inactive.
